Compound activity (PubChem BioAssay)
LYPLA2 inh = LYPLA2 (human) inhibition in PME1 counter-screen; O95372; recombinant LYPLA2, FP-Rh probe fluorescence polarization; inhibition, % at 5.9 µM; hit rate 0.38% among 320,000;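 active = inhibition above the screen-wide mean plus 3 SD, limit set per campaign, cut at about 26% in these data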;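 also: 0% = LYPLA2 with DMSO and 100% = wells lacking LYPLA2 enzyme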
Target sequence (O95372 whole entry, looked up): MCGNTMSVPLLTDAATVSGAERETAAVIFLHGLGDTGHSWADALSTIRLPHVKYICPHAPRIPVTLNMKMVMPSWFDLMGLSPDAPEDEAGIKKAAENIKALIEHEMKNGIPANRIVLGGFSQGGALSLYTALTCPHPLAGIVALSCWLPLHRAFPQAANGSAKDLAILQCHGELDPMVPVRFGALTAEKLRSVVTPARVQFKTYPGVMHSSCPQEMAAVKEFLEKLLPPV
LYPLA1 counter = blocks human lysophospholipase 1, a PME1 counter-screen. hit rate 0.16% among 320,000. AID 2174. recombinant LYPLA1, FP-Rh probe fluorescence polarization. inhibition, % at 5.9 µM;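 active = inhibition above the mean of all tested compounds plus 3 SD, set per campaign, cut at about 14% in these data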;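 also: inhibitors block serine hydrolase probe labeling of LYPLA1 so polarization falls; 0% = enzyme with DMSO and 100% = wells lacking LYPLA1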
Target sequence (O75608 whole entry, looked up): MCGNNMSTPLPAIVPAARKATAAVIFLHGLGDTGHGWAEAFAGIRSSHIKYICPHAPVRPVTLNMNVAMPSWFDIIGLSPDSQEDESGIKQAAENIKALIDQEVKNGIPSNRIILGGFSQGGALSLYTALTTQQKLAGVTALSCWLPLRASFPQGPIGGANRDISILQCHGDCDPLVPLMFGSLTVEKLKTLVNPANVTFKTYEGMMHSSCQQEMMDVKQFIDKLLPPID
Fam108B counter = Fam108B inhibition, counter-screen for RBBP9 inhibitors | recombinant Fam108B, FP-Rh probe fluorescence polarization | inhibition, % at 9.51 µM | hit rate 0.33% among 300,000;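 active = inhibition above the screen mean inhibition plus 3 SD, computed separately per campaign, cut at about 18% in these data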;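 also: inhibitors lower polarization as less probe binds the enzyme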
PAD4 inh = PAD4 (human) enzyme inhibition | recombinant PAD4, RCA probe fluorescence polarization | inhibition, % at 6.36 µM | hit rate 0.41% among 330,000;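 active = percent inhibition above a cutoff equal to the mean of all tested compounds plus 3 SD, cut at about 15% in these data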;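 also: 0% = PAD4 with RCA probe and DMSO and 100% = probe without PAD4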
GSTO1 counter = counter-screen for RBBP9 inhibitors: inhibitors of human GSTO1. AID 1974. hit rate 1.1% among 300,000. recombinant GSTO1, activity-based probe fluorescence polarization. P78417. inhibition, % at 5.96 µM;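 active = inhibition above the campaign mean inhibition plus 3 SD, cut at about 35% in these data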;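 also: 0% = GSTO1-1 with DMSO and 100% = wells lacking GSTO1-1 enzyme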
PME-1 inh = blocks human protein phosphatase methylesterase 1 | Q9Y570 | recombinant PME-1, FP-Rh probe fluorescence polarization | inhibition, % at 5.9 µM | hit rate 0.53% among 320,000;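 active = inhibition above the campaign mean of all compounds plus 3 SD, cut at about 26% in these data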;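 also: competitive labeling of PME-1 active site by serine hydrolase directed probe; 0% = PME-1 with DMSO and 100% = wells lacking PME-1 enzyme; inhibitors block probe labeling so polarization falls and inhibition rises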
LYPLA2 conf = LYPLA2 (human) inhibition, confirmation counter-screen. inhibition, % at 5.9 µM. shares compounds with LYPLA2 inh. hit rate 72% among 1,100. recombinant LYPLA2, FP-Rh probe fluorescence polarization;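 active = mean inhibition across replicates above the hit cutoff set in the primary screen, cut at about 26% in these data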;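 also: blocked labeling of the enzyme by serine hydrolase FP-Rh probe lowers polarization; 0% = enzyme with DMSO and 100% = wells lacking LYPLA2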
LYPLA2 gel ABPP = blocks human acyl-protein thioesterase 2 in gel ABPP | shares compounds with LYPLA2 inh | rhLYPLA2 in mouse brain proteome, gel ABPP FP-Rh | inhibition, % at 20 µM | hit rate 30% among 150;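 active = inhibition of LYPLA2 enzyme probe labeling above about 50%, limit read from the data; inactive = inhibition below that limit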;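 also: loss of FP-Rh probe labeling of the LYPLA2 gel band measured as band density; 0% = DMSO only control band and 100% = blank gel background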
* hit, by the source's call; . = no result given. Sampled rows, rich in hits. Any-hit rate of the full collection: about 1.8%.

SMILES	LYPLA2 inh	LYPLA1 counter	Fam108B counter	PAD4 inh	GSTO1 counter	PME-1 inh	LYPLA2 conf	others
O=C(N/C(=C/c1ccc(F)cc1)C(=O)N1CCCC1)c1ccccc1	-7	-5	-1	-5	-1	-3	.
COc1ccc(N2CCN(C(=O)Cc3ccc(-n4c(=O)[nH]c5ccccc5c4=O)cc3)CC2)cc1	57*	10	6	5	1	0	51*	LYPLA2 gel ABPP=28
O=C(O)CCC(=O)Nc1ccc(Br)c(Cl)c1	-5	-3	-6	-1	-7	-4	.
O=C(Cn1cnc2ccccc2c1=O)c1ccc(Br)cc1	29*	-6	1	-2	3	3	42*
Oc1ccccc1OCc1nc2ccccc2s1	5	-1	-4	1	4	2	.
CN(C(=O)c1ccc(NC(=O)Cc2ccc(NC(=O)C3CCCN(C(=O)C4CCC4)C3)cc2)cc1)C1CC1 (configuration not stated)	66*	4	.	-7	.	-2	61*	LYPLA2 gel ABPP=41
COc1cc(C(=O)NCC(=O)NC(C)CCc2ccccc2)cc(OC)c1OC (configuration not stated)	27*	3	-3	3	-1	0	-2
CCN(CC)CCCn1c(SCC(=O)Nc2cccc(F)c2)nnc1-c1ccoc1C	0	-3	3	-4	6	1	.
CC(=O)N1CCN(S(=O)(=O)c2ccc3c(c2)CC(=O)N3)CC1	5	-2	.	-8	.	6	.
Cn1c(C(O)C(O)c2ccccc2)nc2ccccc21 (configuration not stated)	4	4	2	-2	-1	3	.
COc1ccc(C2=NOC(COc3ccc4c(C)cc(=O)oc4c3)C2)c(OC)c1 (configuration not stated)	28*	2	3	0	-2	-7	24
COC(C(=O)Nc1ccnn1C1CCN(C(=O)c2ccc(C=O)cc2)CC1)c1ccccc1 (configuration not stated)	-4	-2	2	1	-1	-8	.
Cc1cc(C)nc(Nc2ccc(O)cc2)n1	-4	-2	-1	1	2	-4	.
Cc1cc(N2CCOCC2)nc2ccc(NC(=O)CCC(=O)N3CCN(c4cccc(C(F)(F)F)c4)CC3)cc12	41*	2	4	-3	-1	9	51*	LYPLA2 gel ABPP=10
O=C1N(Cc2cccnc2)C[C@@H]2C[C@@H](c3cccc(Oc4ccccc4)c3)N3CCC[C@@]123	27*	5	-3	-2	-7	5	18
CC1(NC(=O)CC(c2ccccc2)(c2ccccc2)c2ccccc2)CCN(CCCc2ccccc2)C1=O (configuration not stated)	-2	-2	.	-3	.	-3	.
CCn1cnc2sc(C(=O)Oc3cccc(C)c3)c(C)c2c1=O	28*	-4	5	-1	3	-3	36*
O=C(CCc1nc2ccccc2c(=O)[nH]1)N1CCN(C/C=C/c2ccccc2)CC1	15	-1	2	-3	-12	2	.
COc1ccc(Oc2ccc(N/C=C3\CCCC3=O)cc2)cc1	39*	7	1	-1	-6	10	37*
O=C(CSc1nc2nccnc2c(=O)n1Cc1cccs1)Nc1ccccc1	4	-7	-1	-2	4	-2	.
O=C(NCC1CCN(c2ccc(S(=O)(=O)N3CCOCC3)cc2)CC1)c1cccc(Cl)c1	32*	1	0	-1	3	2	31*
Cc1noc(C)c1C(=O)N1CCCC(N2CCN(c3cccc(C(F)(F)F)c3)CC2)C1 (configuration not stated)	30*	3	2	2	2	6	24
O=C1CC(c2ccc(OCCCCCOc3ccc(C4CC(=O)NC4=O)cc3)cc2)C(=O)N1 (configuration not stated)	40*	4	-2	-4	-2	-4	53*	LYPLA2 gel ABPP=32
Cc1nnsc1C(=O)N1CCCC(N2CCN(c3cccc(C(F)(F)F)c3)CC2)C1 (configuration not stated)	55*	4	-4	-2	12	-2	56*	LYPLA2 gel ABPP=28
